Data on 85 compounds can be found in paper PMC4336329 (PLoS ONE, 2015).

The structures appear in SMILES notation. The whole screen tested about 310,000 compounds, of which about 14,000 (4.5%) showed an effect of 50% or more. The effect is printed as a negative number. The sample as a whole holds a higher share of strong results than the screen did.
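Further: peak tail current of the secondary pulse compared with the same well before compound.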

The target of this experiment is human ether-à-go-go-related gene (hERG) potassium channel (human, UniProt Q12809). Briefly: primary screen, population patch clamp on CHO cells stably expressing hERG; higher = less effect of the substance.
human ether-à-go-go-related gene (hERG) potassium channel, sequence (Q12809 whole entry, looked up): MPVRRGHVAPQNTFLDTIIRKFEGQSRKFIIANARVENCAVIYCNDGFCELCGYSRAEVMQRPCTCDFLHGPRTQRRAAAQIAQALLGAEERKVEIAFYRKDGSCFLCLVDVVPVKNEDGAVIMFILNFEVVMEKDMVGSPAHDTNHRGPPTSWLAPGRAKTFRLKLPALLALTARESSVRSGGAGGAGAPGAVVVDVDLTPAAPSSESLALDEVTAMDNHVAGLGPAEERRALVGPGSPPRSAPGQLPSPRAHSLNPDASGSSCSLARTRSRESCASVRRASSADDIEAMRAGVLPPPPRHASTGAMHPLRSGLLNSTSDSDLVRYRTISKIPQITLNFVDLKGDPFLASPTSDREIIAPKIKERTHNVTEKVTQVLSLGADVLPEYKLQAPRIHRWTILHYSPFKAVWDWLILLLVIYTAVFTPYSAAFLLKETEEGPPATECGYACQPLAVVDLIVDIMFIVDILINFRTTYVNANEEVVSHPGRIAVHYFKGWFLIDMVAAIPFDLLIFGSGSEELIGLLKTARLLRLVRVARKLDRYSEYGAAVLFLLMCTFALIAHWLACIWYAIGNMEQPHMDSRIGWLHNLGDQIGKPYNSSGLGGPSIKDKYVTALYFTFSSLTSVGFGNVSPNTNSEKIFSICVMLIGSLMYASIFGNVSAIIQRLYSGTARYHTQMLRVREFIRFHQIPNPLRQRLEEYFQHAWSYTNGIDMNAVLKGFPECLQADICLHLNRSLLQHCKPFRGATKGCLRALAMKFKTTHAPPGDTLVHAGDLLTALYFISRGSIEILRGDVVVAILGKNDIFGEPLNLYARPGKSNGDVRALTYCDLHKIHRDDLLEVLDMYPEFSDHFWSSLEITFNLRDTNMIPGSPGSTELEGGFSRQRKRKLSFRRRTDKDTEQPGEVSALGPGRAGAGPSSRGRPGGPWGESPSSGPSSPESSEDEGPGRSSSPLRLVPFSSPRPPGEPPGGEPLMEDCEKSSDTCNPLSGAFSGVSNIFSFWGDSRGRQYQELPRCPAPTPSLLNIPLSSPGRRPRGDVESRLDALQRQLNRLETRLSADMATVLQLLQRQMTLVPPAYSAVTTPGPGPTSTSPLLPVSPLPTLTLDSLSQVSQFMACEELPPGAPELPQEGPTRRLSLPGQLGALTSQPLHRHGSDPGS
As to `Br.CCN1C2=NCCCN2c2cc(C)c(C)cc21`, the “hERG current change (%, negative = inhibition) at 10uM” value is given as -23.2%.
The same measure for `CCN1CCN(c2ccc(NC(=O)c3cc4ccccc4cc3OC)cc2C)CC1`: -48.7%.
Regarding `Cc1ccc(Cn2c(C(CO)Nc3nc(-c4ccc(F)cc4)cs3)nc3ccccc32)cc1` (stereo not shown), the “hERG current change (%, negative = inhibition) at 10uM” value is reported as 15.4%.
The same measure for `Cc1ccc(-c2nnc(N3CCOCC3)c3ccccc23)cc1S(N)(=O)=O`: 17.3%; for `O=C(O)CC1SC(N/N=C/c2ccc(Br)cc2)NC1=O` (stereo not shown): 6.6%.
For the compound `Cc1c(C)c2ccc(OCC(=O)Nc3ccc(N4CCC(C)CC4)cc3)cc2oc1=O`, the “hERG current change (%, negative = inhibition) at 10uM” value was found to be 14.7%.
As for `N#Cc1ccc(-c2ccc(Cl)cc2)nc1SCC(=O)c1cccc(Cl)c1`, the figure is 28.9%.
As for `CN1CCN(CCCNC(=O)c2ccc3c(Cl)c4c(nc3c2)CCCC4)CC1`, the figure is -6.81%.
The same measure for `CCOc1ccccc1N1CCN(C(=O)c2cn(CC3CCCCC3)nn2)CC1`: -9.95%; for `Nc1c2c(nc3sc4c(c13)CCCC4)CCCC2`: -70.4%.
Consider `Cc1cc(N2CCN(c3ccccc3)CC2)nc(NCc2ccccc2)n1`, for which the “hERG current change (%, negative = inhibition) at 10uM” value is recorded as 4.25%.
The same measure for `Cc1cc(C)cc(NC(=O)CSc2ccc(-c3ccccn3)nn2)c1`: 8.61%; for `CCOC(=O)C1(CCOc2ccccc2)CCN(Cc2cc(OC)c(O)cc2Cl)CC1`: -69.2%.
As for `CCC(C)c1ccc(NC(=S)NC2CCN(Cc3ccccc3)CC2)cc1` (stereo not shown), the figure is -61.8%; as for `Br.CCCN(CCC)C1CCc2cccc(O)c2C1` (stereo not shown), -10.6%; as for `O=C(C1CCN(Cc2ccc(OCc3ccccc3)cc2)CC1)N1CCCC1`, -47.1%.
As for `CCOC(=O)c1c(C)[nH]c(C=O)c1Cc1cccc(Cl)c1`, the figure is 6.47%; as for `CCC(=O)Nc1ccc(C(=O)Nc2ccc(OC)cc2[N+](=O)[O-])cc1`, 13.7%; as for `CCOP(=O)(OCC)c1nc(-c2ccccc2)oc1N1CCCCC1`, 4.4%.
As for `COc1cc(CN2CCNCC2)cc(OC)c1OC.Cl`, the “hERG current change (%, negative = inhibition) at 10uM” value is reported as 5.64%.
As for `O=C(Nc1cccc2cccnc12)c1ccc(Br)cc1Br`, the figure is 21.6%; as for `Clc1cc(Br)ccc1OCCOCCN1CCOCC1`, -36.7%.
As for `COc1cccc(N/C(=N/C(=S)Nc2ccc(C)cc2C)Nc2nc(C)cc(C)n2)c1`, the figure is 0.704%.
As for `Cc1cc(/C=C(\C#N)C(=O)NCCc2c[nH]c3ccccc23)c(C)n1C`, the figure is 3.85%.
On to `CSc1nc(=S)n(-c2ccc([N+](=O)[O-])cc2)c(C)c1C(C)=O`, for which the “hERG current change (%, negative = inhibition) at 10uM” value was -68.3%.
The same measure for `COc1ccc(-n2nnnc2CNC(=O)C(=O)c2c[nH]c3ccccc23)cc1`: 6.27%; for `O=C(Nc1cccc(-c2cccc(Cl)c2)c1)C1CCN(Cc2ccon2)CC1`: -52.7%; for `CCOC(=O)N1CCC(=NNc2ccc(S(N)(=O)=O)cc2[N+](=O)[O-])CC1`: -11.8%.
As for `CCN(CC)CCN(C(=O)c1ccc2c(c1)CCCC2)c1nc2ccc(C)cc2s1.Cl`, the figure is 10.1%.
As for `O=C1CCN(Cc2ccc(O)cc2)CCN1[C@H](CO)Cc1ccccc1`, the figure is 2.51%; as for `CCOc1ccccc1CN1CCN(Cc2[nH]c3ccccc3c2C)CC1CCO` (stereo not shown), -62.3%; as for `CC1(C)CC(=O)C(C=NCCN2CCN(C(=O)c3ccc(Br)cc3)CC2)=C(O)C1`, -48.2%.
For the compound `CC1CC(C)CN(c2ccc(-n3cnnn3)cc2[N+](=O)[O-])C1` (stereo not shown), the “hERG current change (%, negative = inhibition) at 10uM” value worked out at -18.4%.
The same measure for `Cc1cc(NC(=O)CN2CCCC(C)C2)no1.O=C(O)C(=O)O` (stereo not shown): 10.7%; for `COc1cc(NC(=O)c2ccc3c(c2)OCO3)ccc1NC(=O)c1ccco1`: 10.4%; for `CCc1cccc(NS(=O)(=O)c2c(C)nc3scc(C)n3c2=O)c1`: 9.84%.
The same measure for `CC(=O)n1cc([C@@H]2C=C(C(=O)N3CCN(Cc4ccc5c(c4)OCO5)CC3)O[C@H](OCCCCO)C2)c2ccccc21`: -50.2%.
As for `COc1ccc(NC(=O)c2cccc(Cn3cc(Br)c([N+](=O)[O-])n3)c2)c(C)c1`, the figure is -72%; as for `COc1ccc(C2CC(c3ccc(F)cc3)n3nc(NC(=O)c4ccco4)nc3N2)cc1` (stereo not shown), -60.3%; as for `Cn1c(CN2CCCCC2)nc2cc(NC(=O)c3ccc(Cl)cc3)ccc21`, -59.8%.
Take `CN(C)CCNC(=O)c1csc(Nc2cccc3ccccc23)n1`: the “hERG current change (%, negative = inhibition) at 10uM” value was -55.4%.
The same measure for `CN(C)CC(O)COc1ccc(C(C)(C)c2ccc(OCC(O)CN(C)C)cc2)cc1.Cl` (stereo not shown): 12.5%; for `CCc1ccc(NC(=O)c2ccccc2Br)cc1`: -11.2%; for `COc1ccc(/C=N/NC(=S)Nc2ccccc2)cc1COc1ccc(Br)cc1`: -1.6%.
As for `O=C(C1CCN(c2nnc(-n3cccc3)s2)CC1)N1CCN(c2cccc(C(F)(F)F)c2)CC1`, the “hERG current change (%, negative = inhibition) at 10uM” value was -22.8%.
The same measure for `S=C(NCCCN1CCOCC1)N1CCN(c2cccc(Cl)c2)CC1`: -40.2%; for `O=C(Nc1ccccc1Cl)Oc1ccc(Cl)cc1Cl`: 12.8%.
For `Cc1nn(C(C)C)c(C)c1CN1CCN(Cc2ccsc2)C(CCO)C1` (stereo not shown), the “hERG current change (%, negative = inhibition) at 10uM” value was determined as 0.518%.
For the compound `COc1ccc(Nc2nc3ccccc3n2C)cc1`, the “hERG current change (%, negative = inhibition) at 10uM” value is given as 11.3%.
With `Cc1ccc(CNC(=O)CC(C)S(=O)(=O)c2ccc3c(c2)NC(=O)CO3)cc1` (stereo not shown), the “hERG current change (%, negative = inhibition) at 10uM” value is on record as -22.1%.
As for `NC(=O)c1ccc(NC(=O)CNC(=O)c2sc3ccccc3c2Cl)cc1`, the figure is 0.282%.
As for `O=C(Nc1ccc(Oc2cccnc2)cc1)C1CCCCN1Cc1ccc(CO)o1` (stereo not shown), the figure is 1.59%; as for `CN(CC(=O)Nc1c(Cl)cccc1Cl)C(=O)CC1OC(=O)c2ccccc21` (stereo not shown), -2.8%; as for `CCC(=NCCO)c1c(O)n(C2CCCCC2)c(=O)[nH]c1=O`, -14.6%.
As for `CCCCC1=CC2=CC(=O)C(C)(OC(=O)CC)C(=O)C2=CN1CCCCO` (stereo not shown), the figure is 0.395%; as for `CCN1C(=O)C(=C2C=C(C)N(Cc3ccco3)C(C)=C2)C(=O)N(CC)C1=S`, -35%; as for `CC(=O)c1cc(F)c(N2CCN(C(=O)Cc3ccccc3)CC2)cc1C`, -11.5%.
For `COc1ccc2c(c1)OC(O)(C(F)(F)F)CC2=O` (stereo not shown), the “hERG current change (%, negative = inhibition) at 10uM” value is -5.68%.
As for `CN1CCSc2ccc(C(=O)NCc3cccc(Br)c3)cc21`, the figure is 0.343%; as for `O=C(CCc1nnc(CCCCc2ccccc2)o1)NCCN1CCCCC1=O`, 18.2%.
As for `CC(NC(=O)c1ccc(F)cc1Cl)C1CC2CCC1C2` (stereo not shown), the figure is 4.99%; as for `Cc1cc(OCC(=O)NCc2cccnc2)c2c3c(c(=O)oc2c1)CCCC3`, -40.1%; as for `CC1(C(=O)NCC2CCCO2)Oc2cccnc2NC1=O` (stereo not shown), 5.86%.
As for `C=CCn1c(=O)c(C(=O)NC(C)c2ccccc2)c(O)c2ccccc21` (stereo not shown), the “hERG current change (%, negative = inhibition) at 10uM” value is recorded as 18.3%.
The same measure for `CCOc1cc2c(cc1OCC)C(c1ccc(OC)cc1)N(c1ccccc1)C(=O)C2` (stereo not shown): -57.5%.
As for `O=C(NCCc1nc2ccccc2[nH]1)c1ccc(Br)o1`, the figure is 3.87%.
As for `Cc1ccc(-n2c(CSc3nc(C)cc(C)n3)nnc2SCC(=O)NCc2ccco2)cc1`, the figure is -38.7%; as for `Cc1nc2c(C)cccn2c(=O)c1NC(=O)c1ccc(Br)o1`, 5.14%; as for `CCn1c(/C=C/Nc2ccccc2)[n+](CC)c2ccc(Cl)cc21.[I-]`, -78.6%.
`CCN1CSC(=S)N(Cc2ccccc2)C1`: the “hERG current change (%, negative = inhibition) at 10uM” value was 12.2%.
Take `CC1CC(C)CN(C(=O)c2ccc3ccccc3c2)C1` (stereo not shown): the “hERG current change (%, negative = inhibition) at 10uM” value was -19.2%.
The same measure for `CC(Cc1ccccc1Sc1ccc(O)cc1)N(C)C.CCO.Cl` (stereo not shown): -69.5%; for `COc1ccc(-c2onc(C)c2-c2cnn(-c3ccccc3)c2)c(O)c1`: 3.71%; for `COc1ccc(S(=O)(=O)NCC(c2ccc(F)cc2)N2CCN(C)CC2)cc1` (stereo not shown): -36.4%.
The same measure for `C=CCOC(=O)C1=C[C@H](c2ccc(C(F)(F)F)cc2)[C@@H](CCCO)[C@H](OCC)O1`: -16.3%.
Take `C#CC[N+](CC)(CC)CC#Cc1ccccc1.[Br-]`: the “hERG current change (%, negative = inhibition) at 10uM” value was 9.22%.
In the case of `Cc1nc2ncccn2c1-c1csc(Nc2ccccc2)n1`, the “hERG current change (%, negative = inhibition) at 10uM” value is given as -54.7%.
As for `COc1ccc(Br)c(-c2nnc(CS(=O)(=O)c3ccccc3)o2)c1`, the figure is -29.3%.
As for `CC1CCN(C(=O)/C(=C\c2ccccc2F)NC(=O)c2ccccc2)CC1`, the figure is -52.7%; as for `COc1cccc(/C=N/NC(=O)c2cccc([N+](=O)[O-])c2)c1OS(=O)(=O)c1ccccc1`, -16.2%; as for `Cc1ccccc1C(=O)NNc1ccc([N+](=O)[O-])cc1`, -17.3%.
The same measure for `Cc1nc2cc(-c3ccccc3)nn2c(C)c1CCC(=O)N1CCN(c2ccccc2)CC1`: -65.7%; for `COCCN(CCOC)C(=O)c1ccc(CSc2nc3ccccc3s2)cc1`: -21.8%; for `CCOC(=O)C1(CCc2ccccc2)CCN(Cc2cc(OC)c(OC)cc2OC)CC1`: -77.4%.
`Cc1ccc(C(OC(=O)c2ccco2)C(=O)NC(C)(C)C)cc1` (stereo not shown): the “hERG current change (%, negative = inhibition) at 10uM” value was 10.8%.
